Here are results for 12 compounds from PubChem BioAssay (EPA / NIEHS).

The structures appear in SMILES notation. Activity calls are given as the source filed them. How the source made its calls: active means hit-call score of the fitted dose curve at least 0.9, where 1 is the maximum; inactive means score below 0.9.

Read-out in this experiment: Cytochrome P450 (CYP1A1), CYP1A1 (gene 1543)
Put plainly: LTEA_HepaRG_CYP1A1: Life Technologies and Expression Analysis (LTEA) Assay for Cytochrome P450 (CYP1A1) using HepaRG (AID 2283454). To be noted: mRNA level, 48 h; actives raise or lower the signal. The protocol:
LTEA_HepaRG is a cell based, multiplexed-readout assay that uses HepaRG, a human liver cell line, with measurements taken at 48 hours after chemical dosing on a 96-well plate.LTEA_HepaRG_CYP1A1 is one of 102 assay component(s) measured in the LTEA HepaRG cell culture assay. It is a marker of NR mediated metabolism.Data from the assay component LTEA_HepaRG_CYP1A1 was analyzed into 1 endpoint. This assay endpoint, LTEA_HepaRG_CYP1A1, was analyzed with bidirectional fitting relative to DMSO as the negative control and baseline of activity. Using a type of inducible reporter, measures of mRNA induction for gain or loss-of-signal activity can be used to understand regulation of transcription factor activity. To generalize the intended target to other relatable targets, this assay endpoint is annotated to the cyp intended target family, where the subfamily is xenobiotic metabolism.
A total of 1060 chemcials from the ToxCast library were tested in eight-point concentration-response experiments. Cell culture and cytotoxicity assays were conducted at Thermo Fisher Scientific's Custom Services facility (Madison, WI). A single lot of human HepaRG cells (Thermo Fisher Scientific, Frederick, MD) was used for the cell culture experiments. 96-well format collagen type I coated plates of human HepaRG cells were prepared using established methods. Briefly, cryopreserved HepaRG cells were thawed, plated at a density of approximately 100,000 cells/well in HepaRG Thaw, Plate, and General Purpose media (HPRG770, Thermo Fisher Scientific), and incubated for 48 hours. 0.5% DMSO was selected as vehicle control to balance the requisite need of DMSO in HepaRG cultures to maintain differentiation (for example, baseline metabolism, proportions of hepatocytes vs. cholangiocytes), while enabling further hepatic receptor pathway activation (for example, PXR and CAR) in response to chemical exposure. 48 hours after plating, the culture medium was replaced with HepaRG Serum-Free Incudtion Media. Cells were exposed to each test chemical in duplicate and maintained in CO2 incubators for another 48 hours. Chemical plates were thawed to room temperature and 200x concentrations of treatment groups were prepared. 8-point conentration-reponse curves were made with the highest exposure at 100 uM, followed by half-log dilutions, all in 0.5% DMSO. Each test plate contained variouse controls, induction positive controls (1mM phenobarbital), cytotoxicity positive controls ([…] aflatoxin B1), vehicle controls (0.5% DMSO), and total lysis controls (0.5% DMSO). Cell morphology images were taken using an Essen IncuCyte FLR automated microscope, with six 96-well plates imaged in about 24 minutes. Images were captured and exported and JPEG files. Spent culture media was transfered to black-well plates for the LDH assay, and remaining media was sorted at -80 C for later use. Cells were treated with RLT buffer and frozen until shipped for gene expression analysis. Total RNA was isolated from the cell suspension in 75 uL of Buffer RLT (Qiagen, Germantown, MD 20874) by Quintiles/Expression Analysis (Durham, NC) using a custom isolation procedure. Total RNA from each plate well was transferred to a preamplification plate. Fluidigm's 96.96 Dynamic ArrayTM (Fluidigm, Amsterdam, the Netherlands) technology was used for gene expression analyses by quantitative reverse transcription polymerase chain reaction (qRT-PCR, performed by Quintiles/Expression Analysis, Durham, NC)89. Standard TaqManTM Assays (Applied Biosystems/ThermoFisher Scientific, Foster City, CA) were used to assess the expression of 93 genes selected based on their selectivity and sensitivity to important hepatic receptors known to be modulated by environmental chemicals; importance in human hepatocyte functionality; and hepatotoxicity. […]
Turning to `CCC(C)c1ccccc1O` (configuration not stated), the concentration at half-maximal activity (AC50) is 50 µM (active). For the compound `N=C(N)c1ccc(OCCCCCOc2ccc(C(=N)N)cc2)cc1`, the outcome was inactive.

On to `CCCCC(CC)C(=O)O` (configuration not stated), for which the AC50 was 50 µM (active). For `Cc1[nH]nc2c1N=C(c1ccccc1Cl)c1cc([N+](=O)[O-])ccc1N2`, the AC50 is 81.8 µM (active). Same read-out and setting: the value for `CCCCCCCCCCCCCCC` was 50 µM (active). With `O=C1NS(=O)(=O)c2ccccc21`, the AC50 is 73.2 µM (active). `CN(Cc1cnc2nc(N)nc(N)c2n1)c1ccc(C(=O)N[C@@H](CCC(=O)O)C(=O)O)cc1`: the result was inactive. Take `CCCCCCCCCCCCOS(=O)(=O)O`: the AC50 was 61.6 µM (active). As for `CCCCC=O`, the outcome was inactive.

With `O=C(CCCN1CCC(O)(c2ccc(Cl)cc2)CC1)c1ccc(F)cc1`, the concentration at half-maximal activity (AC50) is 12.4 µM (active). Same read-out and setting: with `CC(=O)Nc1ccc(O)cc1` the figure was 50 µM (active).

Regarding `OCC(CO)(CBr)CBr`, the call was inactive.
